# Measured values taken from PubChem BioAssay AID1240 (Sanford-Burnham Center for Chemical Genomics, 2008).
# Out of some 50,000 compounds screened, about 800 (1.6%) showed an effect of 50% or more. The full list was thinned out, with strong results kept by preference.
# Molecular target: Bcl-2-like protein 10 (Homo sapiens) (UniProt Q9HD36)
# Test: Phenotype converters, Bcl-B/TR3 peptide binding displacement, primary biochemical FP (AID 1240);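 note: 0% = Bcl-B with tracer peptide and DMSO and 100% = tracer peptide lacking Bcl-B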
# Conditions: GST-Bcl-B / FITC-TR3 peptide fluorescence polarization; stronger effect = higher value; compound at 3.75 mg/L
# Chain of Bcl-2-like protein 10 (Homo sapiens) (Q9HD36 whole entry, looked up): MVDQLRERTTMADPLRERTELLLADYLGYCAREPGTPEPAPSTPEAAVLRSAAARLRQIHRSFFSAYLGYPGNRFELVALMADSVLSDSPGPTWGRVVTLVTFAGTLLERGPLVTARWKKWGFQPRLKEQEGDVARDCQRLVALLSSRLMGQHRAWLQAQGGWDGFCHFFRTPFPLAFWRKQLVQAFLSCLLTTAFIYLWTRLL
row,SMILES,displacement [%]
1,Cc1cc(-c2ccccc2)sc1/C(O)=C/c1nc2ccccc2[nH]c1=O,112
2,O=C1C2ON(c3ccccc3)C(c3ccco3)C2C(=O)N1c1ccc(N2CCOCC2)cc1 (centres undefined),2.3
3,Cc1ccc(N2NC(=O)/C(=C/c3ccc(-c4ccc(S(N)(=O)=O)cc4)o3)C2=O)cc1,5.6
4,CCOc1cc(/C=C2/C(=O)ON=C2c2ccc(Cl)cc2)ccc1OC,118
5,CC(=O)Oc1ccc(N2C(=O)C3C4C=CC(C4=C(C)C)C3C2=O)cc1 (centres undefined),-3.2
6,COc1ccc(OC)c(/C=C2/SC(NC(C)=O)=NC2=O)c1,156
7,COc1cccc(-n2c(O)c(C=Nc3cccc(Cl)c3)c(=O)[nH]c2=O)c1,-3.7
8,COc1cc(/C=C/c2cc(C(F)(F)F)[nH]c(=O)n2)ccc1O,44.6
9,O=C(NC(=S)Nc1ccccc1)c1ccccc1,4.7
10,Nc1ccc2nc(SCC(=O)Nc3cccc(C(F)(F)F)c3)sc2c1,-3.3
11,O=C(Nc1ccc2nc3c4ccccc4c4ccccc4c3nc2c1)N1CCOCC1,77.1
12,COC(=O)c1c(NC(=O)c2ccco2)sc2c1CCC(C)C2 (centres undefined),0.1
13,O=C(c1ccccc1Cl)N1CCN(c2nc(-c3ccccc3)c3cc(Br)ccc3n2)CC1,-5.8
14,CCOC(=O)C1=C(C)NC(=O)CC1c1cc2c(cc1Br)OCO2 (centres undefined),-6.4
15,COc1ccccc1N1C(=O)c2ccc3c4c(ccc(c24)C1=O)CC3,13.4
16,Cc1ccc(N2C(=O)c3ccc(C(=O)Nc4cccc(C)c4C)cc3C2=O)c(C)c1,6.6
17,O=C(NCc1ccc2c(c1)OCO2)c1ccccc1F,14.1
18,COc1ccc(/C=C2/SC(NC(C)=O)=NC2=O)c(OC)c1,133
19,C=CCOc1ccc(/C=C2\C(=O)C(C(=O)OC)=C(C)N2c2ccc(C)cc2)cc1,-24.7
20,O=C(O)CCC(=O)Nc1ccc(S(=O)(=O)N2CCCCCC2)cc1,3
21,CCOC(=O)C1=C(C)N=c2s/c(=C/c3ccc(C)cc3)c(=O)n2C1c1ccccc1 (centres undefined),2.5
22,CCCCOC(=O)c1cccc(NC(=O)COc2ccc3c(C)cc(=O)oc3c2)c1,-41.8
23,COc1cc(C(=O)Nc2ccc(Br)cc2C(=O)c2cc(OC)c(OC)c(OC)c2)cc(OC)c1OC,22.3
24,CCOC(=O)c1c(NC(=O)c2ccc(Cl)cc2)sc2ccccc12,39.1
25,O=C(CC1Nc2ccccc2NC1=O)Nc1cccc(C(=O)O)c1 (centres undefined),-2.4
26,O=C(Nc1ccc2oc(-c3ccncc3)nc2c1)c1ccncc1,28.9
27,CCOC(=O)C1=C(C)N=c2s/c(=C\c3cn(C)c4ccccc34)c(=O)n2C1c1cccs1 (centres undefined),11.5

row,SMILES,displacement [%]
1,Cc1cc(/C=C2/NC(=S)NC2=O)c(C)n1-c1ccc(N2CCOCC2)cc1,-9
2,CCCCOc1ccc(C(=O)Nc2ccc(-c3nc4ncccc4o3)cc2)cc1,10.6
3,O=C1NC(=S)S/C1=C\c1ccc(Oc2ccc([N+](=O)[O-])cn2)cc1,61.8
4,Cc1cc(/C=C2\NC(=O)NC2=O)c(C)n1-c1ccc(N(C)C)cc1,3.4
5,Cc1ccc(-c2csc(NC(=O)C3C4CCC(C4)C3C(=O)O)n2)c(C)c1 (centres undefined),-0.1
6,CCCOP(=O)(OCCC)C(Nc1ccc(Cl)cc1)c1ccc(Br)cc1 (centres undefined),17.1
7,CCOC(=O)C1=C(C)N=c2s/c(=C\c3cc(Br)c(O)c(OC)c3)c(=O)n2C1c1ccc(OC)c(OC)c1 (centres undefined),-85.1
8,O=C(Oc1ccc2ccccc2c1)c1cc([N+](=O)[O-])ccc1Cl,-0.9
9,COc1cccc(CN2CCN(Cc3cc(OC)ccc3OC)CC2)c1,-9
10,CN1CCC(O)N1C(=O)c1ccccc1O (centres undefined),12.7
11,COc1ccc(/C=C2\C=C(c3ccc(Cl)cc3)OC2=O)cc1C,0.9
12,COc1ccc(/C=C2/SC(=O)NC2=O)c(OC)c1,4.9
13,CCOc1cc(/C=C2/C(=O)NC(=O)N(c3ccc(OC)cc3)C2=O)ccc1OCCOc1ccc([N+](=O)[O-])cc1,-0.9
14,O=C(/C=C/c1ccccc1)C1=C(O)C(=O)N(c2ccccn2)C1c1ccccc1F (centres undefined),93.5
15,Clc1ccc(-c2ccc(/C=C\c3nc4ccccc4o3)o2)cc1,95.3
16,O=C(NNC(=O)c1ccc2c(c1)OCO2)NC1CCCCC1,10.1
17,CN1CCN(C(=O)c2cnn3c(C(F)(F)F)cc(-c4ccco4)nc23)CC1,6.4
18,CCN(CC)c1ccc(/C=C(\C#N)c2nn(CCO)c(N)c2C#N)cc1,68.2
19,O=C(O)C1C2CCC(O2)C1C(=O)N1CCN(c2ccc(F)cc2)CC1 (centres undefined),-9.7
20,O=C(/C=C/c1ccc([N+](=O)[O-])cc1)C1C(=O)c2ccccc2C1=O,-6.3
21,COc1ccc(/C=C2\SC(=S)N(CCCC(=O)Nc3ncc(Cc4cccc([N+](=O)[O-])c4)s3)C2=O)cc1OC,59
22,CN1CCN(CCCOc2ccc(Br)cc2)CC1,-8.4
23,COc1cc([N+](=O)[O-])ccc1-c1ccc(/C=C2\C(=O)NC(=O)N(c3ccccc3)C2=O)o1,132
24,C=CCN1C(=O)/C(=C\c2cn(C)c3ccccc23)C(=O)NC1=S,-18.2
25,O=S(=O)(c1ccc(Cl)cc1)n1cccc1,6.8
26,COc1ccc(N2C(=O)NC(=O)/C(=C/c3cccc(OCc4ccccc4F)c3)C2=O)cc1,0.1
27,O=C1OC(c2ccccc2F)=N/C1=C\c1cccc2ccccc12,78.4
